# From PubChem
# KCNQ2 block – KCNQ2 (rat) channel inhibition; O88943; CHO-K1 KCNQ2, FluxOR thallium flux, 20 min; stronger effect = lower value; B-score at 10 µM; 310,000 compounds, 1.1% hits; AID 2156;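 active = fluorescence ratio B-score at most minus 3 library SDs, with starting brightness B-score within 2 library SDs, cut at about -5.5 in these data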
# KCNQ2 pot – KCNQ2 (rat) channel potentiation. O88943. CHO-K1 KCNQ2, FluxOR thallium flux fluorescence; stronger effect = higher value. B-score at 10 µM. 310,000 compounds, 0.54% hits. AID 2239;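 active = fluorescence ratio B-score at least 3 SD of library B-scores, with initial fluorescence B-score within 3 of them, cut at about 5.3 in these data; same plate scores as AID 2156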;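 note: B-score of peak minus minimum over baseline fluorescence ratio after K+ and Tl+ stimulus; positive B-score means potentiation of KCNQ2 with more thallium influx and brighter signal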
# KCNQ2 block conf – rat KCNQ2 channel inhibition, confirmatory screen. shares compounds with KCNQ2 block. KCNQ2-expressing cells, thallium flux; stronger effect = lower value. activity change, negative = inhibition, % at 10 µM. 1,000 compounds, 57% hits. AID 493025
# KCNQ1 spec – selectivity of KCNQ2 inhibitors against human KCNQ1; activity change, negative = inhibition, % at 10 µM; 1,000 compounds, 15% hits; KCNQ1-expressing cells, FluxOR thallium flux fluorescence; stronger effect = lower value; shares compounds with KCNQ2 block; AID 493026;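 active = activity change at least 3 SD of negative controls below their mean in both duplicate wells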;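 note: CHO cells stably transfected with KCNQ1 and depolarized by potassium stimulus; peak minus minimum fluorescence over baseline after thallium addition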
# CHO parental ctr – counter-screen for KCNQ2 inhibitors: effect in parental CHO cells; shares compounds with KCNQ2 block; thallium flux counter-screen; stronger effect = lower value; activity change, % at 10 µM; 1,000 compounds, 14% hits
# KCNQ2 inh confirm – blocks rat KCNQ2 current in automated patch clamp | shares compounds with KCNQ2 block | KCNQ2-expressing cells | calls only at 10 µM | 550 compounds, 49% hits
# Kir21 confirm – confirmation of mouse Kir2.1 potassium channel inhibitors | shares compounds with KCNQ2 pot | Kir2.1-expressing cells, FluxOR thallium flux fluorescence; stronger effect = lower value | Tl flux remaining, % of negative control (stronger effect = lower value), % at 10 µM | 2,300 compounds, 41% hits;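 active = Primary-screen hit whose thallium flux fell at least 3 control SD below untreated wells in both duplicates, with normal baseline fluorescence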
# Target sequence (P35561 whole entry, looked up): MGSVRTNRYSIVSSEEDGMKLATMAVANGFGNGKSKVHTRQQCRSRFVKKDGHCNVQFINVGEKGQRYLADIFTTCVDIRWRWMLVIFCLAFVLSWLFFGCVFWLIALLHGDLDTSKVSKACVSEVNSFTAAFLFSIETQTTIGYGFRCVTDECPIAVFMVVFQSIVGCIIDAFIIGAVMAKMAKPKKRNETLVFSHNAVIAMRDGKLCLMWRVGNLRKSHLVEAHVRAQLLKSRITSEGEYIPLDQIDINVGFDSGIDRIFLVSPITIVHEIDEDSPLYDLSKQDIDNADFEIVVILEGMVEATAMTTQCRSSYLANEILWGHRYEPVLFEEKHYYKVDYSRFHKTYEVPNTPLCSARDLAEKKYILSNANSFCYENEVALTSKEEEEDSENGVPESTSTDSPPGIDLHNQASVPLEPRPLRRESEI
# HEK293 Tl flux – counter-screen for Kir2.1 inhibitors: effect in parental HEK293 cells; FluxOR signal as % of negative control (100 = no effect), % at 10 µM; shares compounds with KCNQ2 pot; AID 2105; 2,300 compounds, 19% hits; FluxOR thallium flux fluorescence; 0% = unstimulated blank wells;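 active = dye signal at least 3 control SD above or below untreated wells in both duplicates, raw fluorescence within 3, either direction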;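 note: percent is based on the flux ratio of peak minus minimum fluorescence over baseline F0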
# CHO-K1 ctr – parental CHO-K1 activity in KCNQ2 potentiator counter-screen. shares compounds with KCNQ2 pot. parental CHO-K1 cells, FluxOR thallium flux fluorescence; zero = vehicle mean+3SD, 100% = vehicle-minus-blank window. activity increase over 3SD of controls, % at 10 µM. 1,200 compounds, 43% hits;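 active = signal rise of at least 3 SD above the untreated control mean, in both duplicate wells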;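 note: counter screen of KCNQ2 potentiator hits so any rise reflects channel-independent effects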
# KCNQ1 sel pot – tests whether KCNQ2 potentiators also act on human KCNQ1; shares compounds with KCNQ2 pot; CHO KCNQ1 stable, FluxOR thallium flux fluorescence; beyond 3SD, as % of vehicle-control signal; activation over 3SD threshold, % at 10 µM; 1,200 compounds, 28% hits; AID 2283;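 active = fluorescence ratio rise of at least 3 SD of vehicle wells above their mean, in both replicate wells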
# KCNQ2 pot confirm – rat KCNQ2 channel potentiator confirmation; shares compounds with KCNQ2 pot; 1,200 compounds, 68% hits; potentiation, less the hit threshold, % at 10 µM; AID 2287; CHO-KCNQ2 cells, FluxOR thallium flux fluorescence;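 active = fluorescence ratio rising 3 SD or more over the vehicle control mean in both replicates, plus primary screen hit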;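 note: peak minus minimum thallium fluorescence divided by baseline after K/Tl stimulus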
# Kir21 spec – mouse Kir2.1 off-target activity of KCNQ2 potentiators. HEK293 Kir2.1, FluxOR thallium flux fluorescence. AID 2345. activity over 3SD threshold, % at 10 µM. 1,200 compounds, 2% hits. shares compounds with KCNQ2 pot;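 active = fluorescence ratio rise of at least 3 SD above the vehicle-control mean, seen in both replicates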
# KCNQ2 W236L pot – rat KCNQ2 W236L mutant potentiation by KCNQ2 potentiators. shares compounds with KCNQ2 pot. CHO KCNQ2-W236L, automated patch clamp current. current increase over 3SD of negative controls (%), stronger effect = higher value, % at 25 µM. 940 compounds, 10% hits;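 active = current increase at least 3 SD of the untreated controls above them in both duplicate recordings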
# Hits are given with their value; 0 = inactive; - = no result given; + = active, no number. In the library only some 1.6% were active in any assay of this set; here they are far more common. Unless noted, the rule behind the calls is not given here.
SMILES,KCNQ2 block,KCNQ2 pot,Kir21 confirm,HEK293 Tl flux,others
Cc1ccc(C(C)C)c(OCC(=O)NCC(c2cccs2)N2CCOCC2)c1 (centres undefined),-8.42,0,77.5%,0,KCNQ2 block conf=-38.5%;KCNQ1 spec=0;CHO parental ctr=0;KCNQ2 inh confirm=0
NC(=O)c1ccc(NC(=O)CCN2C(=O)c3ccccc3C2=O)cc1,0,-,-,-,
Cn1c(N)c(C(=O)c2ccc(Cl)cc2)c(=O)n(C)c1=O,0,0,-,-,
Cc1ccc(C(C)C)c(OCC(=O)Nc2cccc(S(=O)(=O)NC3=NCCCCC3)c2)c1,0,0,-,-,
N=c1c2c(-c3ccccc3)c(-c3ccccc3)n(Cc3ccco3)c2ncn1CCO,-7.04,0,37.0%,0,KCNQ2 block conf=0;KCNQ1 spec=0;CHO parental ctr=0
CC(=O)c1ccc(NC(=O)Cn2cnc(S(=O)(=O)N3CCc4ccccc43)c2)cc1,0,0,-,-,
COc1ccccc1C1(CCNC(C)c2cccs2)CCOC(C(C)C)C1 (centres undefined),0,0,40%,72%,
O=C(NCCC1=CCCCC1)C1CCN(S(=O)(=O)c2ccccc2C(F)(F)F)CC1,0,-,-,-,
O=C(Nc1cccc(-n2cnnn2)c1)c1ccoc1COc1ccc(Cl)cc1,0,-,-,-,
CCCCn1c(N)c(N(CCOC)C(=O)C2CCN(S(=O)(=O)c3ccc(Cl)cc3)CC2)c(=O)[nH]c1=O,0,-,-,-,
O=C(/C=C/c1cc(Br)ccc1O)c1ccco1,-7.68,0,73.0%,0,KCNQ2 block conf=-35.5%;KCNQ1 spec=-41.0%;CHO parental ctr=-29.0%;KCNQ2 inh confirm=0
O=C(CSCc1cccc(Cl)c1)OCc1nc2ccsc2c(=O)[nH]1,0,0,-,-,
CCN1/C(=C/c2sc(-c3ccccc3C)c[n+]2C)Sc2ccccc21,-7.01,0,23.5%,0,KCNQ2 block conf=0;KCNQ1 spec=0;CHO parental ctr=0
CCOc1ccccc1NC(=O)C(NCCc1ccc(OC)cc1)c1ccccc1 (centres undefined),0,-,-,-,
CC(=O)Nc1cccc(NC(=S)Nc2ccc(F)cc2F)c1,0,0,-,-,
O=C(c1ccc(NC(=O)C(c2ccccc2)c2ccccc2)cc1)c1ccc(C(=O)O)c(C(=O)O)c1,0,0,-,-,
Cc1nc2sc3c(c2c(=O)n1NC(=O)CCBr)CCCC3,0,6.6,0,0,CHO-K1 ctr=0;KCNQ1 sel pot=0;KCNQ2 pot confirm=11;Kir21 spec=0;KCNQ2 W236L pot=0
COc1ccc(CN(C)CC(O)COc2ccc(C(=O)c3ccccc3)cc2)c(OC)c1OC (centres undefined),0,-,-,-,
COc1cc(CNCCc2ccccc2)cc(Cl)c1OCc1ccccc1,-7.22,0,31.0%,0,KCNQ2 block conf=0;KCNQ1 spec=0;CHO parental ctr=0
CSc1nc2sc3c(c2c(=S)[nH]1)CC(C)(C)OC3,0,14.6,0,401.0%,CHO-K1 ctr=0;KCNQ1 sel pot=0;KCNQ2 pot confirm=81.7;Kir21 spec=0;KCNQ2 W236L pot=0
CCOC(=O)N1CCN(CC(=O)N2CCC(C(N)=O)CC2)CC1,0,0,-,-,
O=C(COC(=O)CC(c1ccccc1)c1ccccc1)Nc1cccc(F)c1,0,-,-,-,
CC(C)CN(CC(C)C)C(=O)Cc1coc2ccc3ccccc3c12,-8.44,0,0,0,KCNQ2 block conf=-31.0%;KCNQ1 spec=-28.5%;CHO parental ctr=-20.5%;KCNQ2 inh confirm=+
Cc1nn(C)c(C)c1/C=C1/SC(=S)NC1=O,0,0,-,-,
Cc1ccc(C(=O)N/C(=C\c2ccc(-c3ccc(Br)cc3)o2)C(=O)NCCCN(C)C)cc1,-8.21,0,0,0,KCNQ2 block conf=-31.0%;KCNQ1 spec=0;CHO parental ctr=0;KCNQ2 inh confirm=0
SMILES,KCNQ2 block,KCNQ2 pot,Kir21 confirm,HEK293 Tl flux,others
O=C(N/N=C/c1ccc(-c2ccc(S(=O)(=O)Nc3ncccn3)cc2)o1)c1cc2ccccc2cc1O,0,5.5,0,0,CHO-K1 ctr=0;KCNQ1 sel pot=0;KCNQ2 pot confirm=0;Kir21 spec=0
OCCNCc1cccc(OCc2ccc(Cl)cc2)c1,0,0,0,0,
S=c1[nH]nc(-c2cccs2)n1/N=C/c1c(Cl)cccc1Cl,0,7.36,0,0,CHO-K1 ctr=0;KCNQ1 sel pot=0;KCNQ2 pot confirm=7.3;Kir21 spec=0;KCNQ2 W236L pot=0
COC(C(=O)N1CCC(n2nccc2NC(=O)C2CC2)CC1)c1ccccc1 (centres undefined),0,-,-,-,
CS(=O)(=O)Nc1ccc(C2=NN(S(=O)(=O)c3ccc(F)cc3)C(c3ccco3)C2)cc1 (centres undefined),0,0,-,-,
Cc1ccc2c(c1)C1CN(C)CCC1N2C(=O)COc1ccc(N(C)C(=O)C(C)(C)C)cc1 (centres undefined),0,-,-,-,
COc1cccc(-n2cc(C(=O)NCCCOC(C)C)c3ccccc3c2=O)c1,0,0,-,-,
CN(C)c1ccc(/C=N/NC(=O)c2nnn(-c3nonc3N)c2COc2ccc(F)cc2)cc1,0,-,-,-,
O=C(O)COc1ccccc1/C=N/NC(=O)CN1CCN(S(=O)(=O)c2ccc(Br)cc2)CC1,0,0,-,-,
OCc1nc2ccccc2n1/N=C/c1cccs1,0,-,-,-,
CCOC(=O)C1CCN(C(c2cc3ccc(C)c(C)c3[nH]c2=O)c2nnnn2C2CCCCC2)CC1 (centres undefined),0,-,-,-,
Cc1cc(C)c2cccc(N)c2n1,0,-,-,-,
CCOC(=O)c1cnc(-c2ccccc2)nc1C(F)(F)F,0,-,-,-,
CN1CCN(c2ccc(NC(=O)c3ccc(C#N)cc3F)cc2Cl)CC1,0,0,-,-,
COc1ccc(-n2c(-c3ccc(Cl)cc3)c[n+]3c2CCc2ccccc2-3)cc1,0,-,-,-,
CC(NC(=O)c1ccc(NC(=O)CC2SC(N3CCCC3)=NC2=O)cc1)c1ccc(S(N)(=O)=O)cc1 (centres undefined),0,-,-,-,
CO/N=C(\c1nonc1N)N1CCN(c2ccc(Cl)cc2[N+](=O)[O-])CC1,0,0,-,-,
Cc1nc(C(=O)O)sc1C1(C)CC(c2cccc([N+](=O)[O-])c2)=NO1 (centres undefined),0,0,-,-,
CCc1cccc(NC(=O)CCc2c(C)nn(-c3ccc(N4CCCCC4)nn3)c2C)c1,0,-,-,-,
CC(C)C1Cc2c(sc3[nH]c(=S)n(Cc4ccccc4)c(=O)c23)CO1 (centres undefined),0,7.3,0,396%,CHO-K1 ctr=19;KCNQ1 sel pot=0;KCNQ2 pot confirm=52;Kir21 spec=0;KCNQ2 W236L pot=0
Nn1c(=S)[nH]c2sc3c(c2c1=O)CCCC3,0,0,-,-,
